Screens as filed in PubChem BioAssay.
RORg inh: blocks mouse ROR gamma transcriptional activity; Potency, µM (series often up to 53.6 µM), for the others: top-dose activity change, negative = inhibition, actives largely listed as inhibitors; Drosophila S2 Gal4-RORgamma UAS-luciferase reporter, 20 h; 310,000 tested, 5.4% active; P51450; further: potency means the concentration at half of the fitted maximal effect; on the % scale 0 is the no-effect control and ±100 the full control effect; nearly all actives have a fitted effect of over 60% in size
Target sequence (P51450 whole entry, looked up, the tested form may be a part): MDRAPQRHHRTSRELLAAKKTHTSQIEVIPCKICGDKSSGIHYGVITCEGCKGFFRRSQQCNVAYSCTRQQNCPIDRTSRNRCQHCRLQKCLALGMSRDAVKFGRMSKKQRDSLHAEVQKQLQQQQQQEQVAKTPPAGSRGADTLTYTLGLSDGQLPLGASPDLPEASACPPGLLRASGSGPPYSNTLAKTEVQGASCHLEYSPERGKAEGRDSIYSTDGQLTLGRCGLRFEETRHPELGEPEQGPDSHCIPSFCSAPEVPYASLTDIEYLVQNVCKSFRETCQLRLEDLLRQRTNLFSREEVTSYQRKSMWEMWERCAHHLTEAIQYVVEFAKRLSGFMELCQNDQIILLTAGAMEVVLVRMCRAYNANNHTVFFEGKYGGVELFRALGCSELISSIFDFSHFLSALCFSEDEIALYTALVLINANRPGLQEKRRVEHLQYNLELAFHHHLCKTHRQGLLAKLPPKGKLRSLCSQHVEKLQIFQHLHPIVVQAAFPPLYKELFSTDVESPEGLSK
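Drosophila Schneider cells stably carrying a metallothionein-driven Gal4 DBD–ROR gamma fusion and a UAS-Photinus luciferase reporter were exposed to compound for 1 hr, then induced with copper sulfate (700 uM final) for 20 hr at ambient temperature before luminescence reading.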
SW480 rereplic: inducers of DNA re-replication in SW480 colon cancer cells; SW480 DNA re-replication, Hoechst DNA content imaging, 48 h; Potency, µM (top dose mostly 46.1 µM), for inactives: top-dose re-replication activation, most hits filed as activators; 340,000 tested, 1.8% active; further: potency means the concentration at half of the fitted maximal effect; % of control where 0% means no effect; nearly all actives have a fitted effect of over 55% in size
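Cells (250 per well) received 23 nL compound or DMSO by pin tool and were kept 48 hr at 37 C, 5% CO2. Nuclei were then stained with Hoechst for 40 min and scanned for DNA content.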
Chronic BCR inh: blocks chronic active B-cell receptor signaling. 340,000 tested, 0.05% active. ABC-DLBCL IkBa-CBG/CBR reporter, luminescence ratio, 4 h. Potency, µM (titrated, usually from 46.1 µM), without a hit: at the top dose activity change, negative = inhibition, hits mostly inhibitors; active means well fitted inhibition curve with a large enough effect in the signal ratio, with a control signal flat, not every such curve was filed as active; inconclusive means small, poorly fitted or top-dose-only effect, or effect the other way, or a change in a side signal; the % refers to the signal ratio;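 further: potency means the concentration at half of the fitted maximal effect; plate controls were basal doxycycline-induced cells for no effect and cells given 10 µM MG132 for full effect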
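Cell line TMD8 (human ABC DLBCL), stably expressing tet-inducible CBG68-IkBa fusion and CBR; IMDM/0.5% FBS; cpd up to 46 uM; dox induction, 4 h, 37C/5% CO2; dual luminescence; green/red ratio; MG132 control.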
Giardia killer: kills Giardia lamblia; Giardia lamblia trophozoite viability; activity change, % at 7.66 µM, hits read low; 340,000 tested, 0.15% active; in the data active means activity change below about -80%; inconclusive means between about -30% and that limit;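 further: parasites exposed to compound for two days anaerobically before the ATP read; on the % scale 0 is the no-effect control and ±100 the full control effect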
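Each well holds 100 Giardia trophozoites and compound. After two days (48 hrs) at 37 deg C in anaerobic conditions, ATP is quantified by luminescence.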
VP16 counter: Gal4-VP16 reporter inhibition counter-screen; 310,000 tested, 3.5% active; Potency, µM (titrated, usually from 53.6 µM), for inactives: at the highest dose activity, negative = inhibition, usual class: inhibitors; AID 2546; Drosophila S2 Gal4-VP16 UAS-luciferase, luminescence, 20 h;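 further: Gal4-VP16 expression switched on by copper sulfate through the metallothionein promoter; potency means the concentration at half of the fitted maximal effect; on the % scale 0 is the no-effect control and ±100 the full control effect; nearly all actives have a fitted effect of over 50% in size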
MCF10A rerep: inducers of DNA re-replication in MCF 10A breast cells | MCF 10A DNA re-replication, Hoechst nuclear intensity, 48 h | Potency, µM (series often up to 46.1 µM), without a hit: at the top dose activity, positive = re-replication, most hits filed as activators | 350,000 tested, 2.9% active | AID 624296; further: potency means the concentration at half of the fitted maximal effect; % of control where 0% means no effect; nearly all actives have a fitted effect of over 50% in size
Numbers without * were called inactive; ? = inconclusive; . = not tested or not shown; [ ] = remark or other dose. Compounds with a hit are over-represented: about 8.3% of the library has one in this group of screens. Unless noted, the call rests on the fitted dose curve; in most records, active means well fitted curve in the direction sought with a large enough effect; inconclusive means small, poorly fitted or top-dose-only effect, or another doubt; inactive means no such curve, though single readings can be large; an effect the other way counts as inactive or inconclusive.

SMILES | RORg inh | SW480 rereplic | Chronic BCR inh | Giardia killer | VP16 counter | MCF10A rerep
Cc1ccc(C)c(C(=O)N(Cc2nc(-c3ccc(Cl)cc3)no2)C(C)C)c1 | -10% | 2% | ? | 2 | -29% | 23µM*
COc1ccc(NC(=O)CSc2nc3nc(C)c(Cc4ccc(C)cc4)c(C)n3n2)cc1OC | . | . | -4% | . | . | .
CN1CCN(C(=O)c2cc3nc(-c4ccccc4)cc(-c4ccccc4)n3n2)CC1 | 12% | ? | ? | 11 | 4% | 13µM*
CCOc1ccc(NC(=O)CN(C)C(=O)c2cccnc2SC)cc1OCC | 4% | 1% | 0% | -5 | -11% | 2%
Nc1c(C(=O)Nc2ccc(S(=O)(=O)N3CCCC3)cc2)sc2nc3ccc(OC(F)(F)F)cc3cc12 | 16µM* | 15% | 24% | -6 | 10µM* | ?
Cc1nc(-c2c(C(F)(F)F)noc2-c2ccc(O)cc2O)cs1 | 80% | ? | ? | 2 | -26% | 5%
COc1cccc(NC(=O)Nc2ccc(C(C)(C)C)cc2)c1 | ? | ? | ? | -10 | -19% | ?
O=C(/C=C/c1ccccc1)c1ccccc1 | -44% | ? | ? | -28 | -7% | ?
COc1ccc(Nc2nc(C)c3ccccc3n2)cc1 | ? | -2% | ? | -1 | -27% | 0%
O=C1Nc2ccccc2/C1=C\C(=O)c1ccccc1 | 13µM* | ? | ? | -13 | ? | ?
CC(NC(=O)c1cc(COc2ccccc2)on1)c1nccs1 (centres undefined) | -10% | -8% | -9% | 21 | 0% | 15%
Cc1noc(C)c1COc1ccc(C(=O)N2CCN(S(=O)(=O)c3ccc(F)cc3)CC2)cc1 | . | -9% | . | -18 | . | 1%
Cn1c(N=NC(=O)c2ccccc2)c(O)c2ccccc21 | 8.9µM* | -6% | ? | 7 | ? | 14%
C=CCOc1ccc(CNn2cn[nH]c2=S)cc1 | 13µM* | -1% | -14% | -2 | ? | 2%
CCOC(=O)C1=C(C)N(C)C(=S)NC1c1cccc(Cl)c1Cl (centres undefined) | 4µM* | 6% | -1% | 20 | ? | 3%
CN(/N=C/c1ccc(O)cc1O)c1ncc(C(F)(F)F)cc1Cl | 7.9µM* | 1% | ? | 36 | -11% | ?
CCN(Cc1ccccc1)C(=O)c1cc(S(=O)(=O)N2CCOCC2)cn1C | -1% | -3% | -2% | 0 | -13% | 3%
CCN1CCN(C(CNS(=O)(=O)c2ccc(C)cc2)c2ccccc2)CC1 (centres undefined) | -18% | 23% | 7% | -1 | -3% | 7%
COc1ccccc1-n1c2nc3ccccc3nc2c2c(=O)n(-c3cc(C)cc(C)c3)cnc21 | 49% | ? | -7% | -1 | -12% | 23µM*
COC(=O)C1=C(N)c2ccccc2C1(C#N)c1ccccc1 (centres undefined) | 11% | -31% | -1% | 1 | 16µM* | 0%
COc1ccc(NC(=O)/C(C#N)=C/C=C/c2ccco2)cc1 | -20% | 8.2µM* | ? | 4 | -19% | 15µM*
CCOC(=O)Nc1ccc2c(CN3C(=O)NC(CC)(CC)C3=O)cc(=O)oc2c1 | 35% | -7%[9.22 µM] | ? | 5 | 6% | -10%
O=C(/C=C\c1ccco1)Oc1cccc2cccnc12 | 1.4µM* | -13% | ? | -2 | 4.5µM* | ?
Cc1cnc(CNc2cc(-c3ccccc3C)ncn2)cn1 | -18% | . | . | . | 25% | .
Cc1cnn(-c2nc(-c3ccccc3)cc(-c3ccccc3)n2)c1 | 3.2µM* | ? | -7% | 18 | 11µM* | 1%
SMILES | RORg inh | SW480 rereplic | Chronic BCR inh | Giardia killer | VP16 counter | MCF10A rerep
Cc1nc(S/C(=C/c2ccc(-c3cc(Cl)ccc3C)o2)C(=O)O)n[nH]1 | 24% | 4% | 5% | -20 | 3% | ?
CC(CSc1n[nH]c(=S)s1)c1ccccc1 (centres undefined) | . | 2% | . | -11 | . | -6%
CC(Cc1cccs1)NC(=S)Nc1ccc(F)cc1 (centres undefined) | 3.2µM* | -1% | 7% | -28 | 16µM* | 20%
CN(C(=O)c1cccc(NC(=O)Cc2ccc(NC(=O)C3CCN(C(=O)C4CCCC4)CC3)cc2)c1)C1CC1 | . | ? | . | -16 | . | 1%
Cc1ccc(NC(=O)C(C)OC(=O)/C=C/c2ccccc2)cc1S(=O)(=O)N1CCOCC1 (centres undefined) | . | -8% | ? | -17 | . | 9%
COC1=CC(=O)C=C(OC)C1=O | 2.8µM* | 0% | . | -24 | 4.5µM* | ?
O=C(NCc1cccc(Br)c1)C1CC(c2ccc(C(F)(F)F)cc2)=NO1 (centres undefined) | . | -4% | . | 6 | . | -15%
Fc1cccc(C2NN=C(c3ccccc3)S2)c1 (centres undefined) | ? | -7% | -19% | 1 | ? | -3%
CC(C)c1ccc(N2C(=O)CC(NNC(=O)c3ccccc3Cl)C2=O)cc1 (centres undefined) | ? | 19% | -9% | -19 | 3.2µM* | -10%
O=C(CSC1=NCCS1)NCc1ccco1 | 23% | ? | -7% | -10 | 0% | 23µM*
O=C(NC1CCCCC1)C(c1cccs1)N(C(=O)c1ccccn1)c1ccccc1 (centres undefined) | 29% | -15% | 7% | -7 | -11% | -14%
O=C(N/N=C\c1ccc(Sc2ccccn2)o1)c1cccc(Br)c1 | 8.9µM* | 6% | ? | 21 | ? | ?
CCCCNC(=S)NNC(=O)c1sccc1C | 1.4µM* | ? | 2% | -4 | -22% | 3%
CCCCOc1ncnc2c1[nH]c1ccc(F)cc12 | ? | -12% | 10% | 16 | 7.9µM* | ?
COc1ccc(C(=O)c2c(C)c3ccccc3n2CC(O)CNC(C)C)cc1 (centres undefined) | 7.9µM* | -706% | ? | -19 | 20µM* | 24%
O=C(Cc1csc(NC(=O)Nc2ccc(Cl)cc2)n1)NCc1ccccn1 | . | -1% | ? | -6 | . | 5%
Cc1ccc(C(=O)N/N=C\c2sccc2C)cn1 | ? | -36% | ? | -18 | ? | -4%
O=C(Nc1nc(-c2ccccn2)cs1)Nc1ccc(F)cc1F | 3.5µM* | ? | ? | 3 | ? | 14%
COc1ccc(CCCc2nnc(SCc3nc4ccccc4c(=O)[nH]3)n2C)c(C)c1 | 22% | 0% | -5% | 10 | -5% | -7%
COc1ccc(N(C)S(=O)(=O)c2ccc(Cl)c(C(=O)NCCc3ccc(Cl)cc3)c2)cc1 | ? | -1% | ? | 8 | 0% | ?
O=c1c([N+](=O)[O-])cccn1Cc1ccccc1Cl | 12% | 18% | -27% | ? | ? | 0%
CCOc1ccc(NC(=S)N(CCN2CCOCC2)Cc2ccc3c(c2)CCCN3CC)cc1 | 6.3µM* | 3% | -3% | -21 | ? | 7%
COc1ccc(/C(C)=N/OC/C(O)=C(\C#N)c2nc3ccccc3[nH]2)cc1 | ? | -7% | ? | -4 | -1% | -2%
